A selection: hits, their analogues and other compounds. The true share with any hit is near 9%.
G9a inh – qHTS Assay for Inhibitors of Histone Lysine Methyltransferase G9a; Histone-lysine N-methyltransferase EHMT2 (Homo sapiens), Q96KQ7; G9a H3K9 monomethylation, AlphaScreen, 2 h; Potency, µM (highest dose often 102 µM), for the others: at the highest dose activity, negative = inhibition, usual class: inhibitors; 350,000 compounds, 8.8% hits; AID 504332, 2011; also: % is scaled to controls: 0 for no effect and ±100 for the full control effect; nearly all actives have a fitted effect of over 75% in size
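AlphaScreen detection with an anti-monomethyl H3K9 antibody quantified product after a 2 h room-temperature reaction containing 500 nM biotinylated H3K9 peptide, 20 µM SAM and 20 nM enzyme, which had been preincubated 15 min with compound.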
BAZ2B inh – qHTS Assay for Inhibitors of BAZ2B; AlphaScreen BAZ2B-H3K14Ac peptide displacement; Potency, µM (series often up to 114 µM), for the others: top-dose activity change, negative = inhibition, most hits filed as inhibitors; 360,000 compounds, 4.4% hits; AID 504333, 2011; also: % is scaled to controls: 0 for no effect and ±100 for the full control effect; nearly all actives have a fitted effect of over 60% in size
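Protein-peptide AlphaScreen: BAZ2B 50 nM, b-H3K14Ac 50 nM, 1x PBS pH 7.4 + 0.01% Tween-20. Preincubation 30 min RT; cpd 30 min RT (top 110 uM); beads 20 min RT, light-protected.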
ALOX12 inh – Primary qHTS assay for inhibitors of human arachidonate 12S-lipoxygenase (ALOX12): Round 2; Potency, µM (doses to about 108 µM), inactives show at the highest dose activity change, negative = inhibition, usual class: inhibitors; 580,000 compounds, 1.1% hits; Polyunsaturated fatty acid lipoxygenase ALOX12 (Homo sapiens), P18054; purified 12hLO, xylenol orange hydroperoxide absorbance; also: % is scaled to controls: 0 for no effect and ±100 for the full control effect
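Purified human 12hLO at 150 nM in 25 mM Hepes, 0.01% Triton X-100, pH 7.0, preincubated 15 min at room temperature with compound. Reaction started with 40 uM arachidonic acid, 30 min at room temperature. Hydroperoxide measured by Fe-xylenol orange, 573/405 nm absorbance ratio.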
HP1b chromo inh – HTS for Inhibitors of HP1-beta Chromodomain Interactions with Methylated Histone Tails; Chromobox protein homolog 1 (Homo sapiens), P83916; 390,000 compounds, 0.56% hits; AID 540317, 2011; AlphaScreen HP1-beta / biotin-H3K9me3 peptide binding; Potency, µM (top dose mostly 114 µM), without a hit: at the highest dose activity change, negative = inhibition, most hits filed as inhibitors; also: nearly all actives have a fitted effect of over 70% in size
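HP1-beta protein (50 nM final) preincubated 30 min at room temperature with biotinylated H3(1-18)K9me3 peptide (50 nM) in PBS pH 7.4, 0.01% Tween-20, then compound added for 30 min. AlphaScreen streptavidin donor/nickel chelate acceptor beads (10 ug/mL final), 30 min dark, luminescence read.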
PLK1 PBD block – qHTS for Inhibitors of PLK1-PDB (polo-like kinase 1 - polo-box domain): Primary Screen; Potency, µM, for the others: max response, negative = inhibition, actives largely listed as inhibitors; 360,000 compounds, 2.8% hits; AID 720504, 2013; Serine/threonine-protein kinase PLK1 (Homo sapiens), P53350; Plk1 PBD binding of FITC phosphopeptide, fluorescence polarization; also: series mostly up to about 57 µM; % is scaled to controls: 0 for no effect and ±100 for the full control effect; nearly all actives have a fitted effect of over 65% in size
JMJD2A Tudor inh – qHTS Assay for Inhibitors of JMJD2A-Tudor Domain. Lysine-specific demethylase 4A (Homo sapiens), O75164. AlphaScreen JMJD2A-Tudor / H3K4me3 peptide binding. Potency, µM (top dose mostly 114 µM), without a hit: at the highest dose activity change, negative = inhibition, most hits filed as inhibitors. 390,000 compounds, 4.4% hits. AID 504339, 2011; also: % is scaled to controls: 0 for no effect and ±100 for the full control effect; nearly all actives have a fitted effect of over 50% in size
Starred values were filed as active, the others as inactive; ! = repeats disagree; [ ] = remark or other dose. Calls follow the shape of the dose curve; as a rule, active = well fitted curve in the direction sought with a large enough effect; inconclusive = small, poorly fitted or top-dose-only effect, or another doubt; inactive = no such curve, though single readings can be large; an effect the other way counts as inactive or inconclusive. Potency is read from the fitted curve at half-maximal effect.

`Cc1nn(-c2ccc(F)cc2)c(C)c1NS(=O)(=O)c1ccc2ccccc2c1` gave G9a inh 6%, BAZ2B inh -25%, ALOX12 inh 0%, HP1b chromo inh 2%, PLK1 PBD block 1% and JMJD2A Tudor inh -22%.
`COc1ccc(C(=O)c2coc3ccc(O)c(CN4CCCCC4)c23)cc1` gave G9a inh 25µM*, BAZ2B inh -3%, ALOX12 inh -4%, HP1b chromo inh 49%, PLK1 PBD block -16% and JMJD2A Tudor inh -22%.
Screening CCCCOc1ccc(C2=CSC3=NCCN23)cc1[N+](=O)[O-] returned G9a inh inconclusive, BAZ2B inh -26%, ALOX12 inh 0%, HP1b chromo inh -11%, PLK1 PBD block -6% and JMJD2A Tudor inh inconclusive.
For NC(=O)CC(NC(=O)c1ccc(Br)cc1)c1ccc(NC2CCCCC2)c([N+](=O)[O-])c1 (stereo not drawn) the results were BAZ2B inh -6%, ALOX12 inh 7%, HP1b chromo inh 33%, PLK1 PBD block 8% and JMJD2A Tudor inh -11%.
For CC12c3ccccc3C(c3ccccc31)C1C(=O)N(Cc3cccnc3)C(=O)[C@H]12 (stereo partly drawn) the results were G9a inh 16%[59 µM], BAZ2B inh -30%, ALOX12 inh -5%, HP1b chromo inh 28%, PLK1 PBD block 1% and JMJD2A Tudor inh -7%.
Screening CCN(CC)S(=O)(=O)c1cccc(C(=O)NC2=NCCS2)c1 returned G9a inh 50µM*, BAZ2B inh -2%, ALOX12 inh 16%, HP1b chromo inh 14%, PLK1 PBD block -13% and JMJD2A Tudor inh -16%.
O=C(CNc1ccc(Cl)c(C(F)(F)F)c1)N1CCN(S(=O)(=O)c2ccccc2)CC1 was read as ALOX12 inh inconclusive, HP1b chromo inh -33%, PLK1 PBD block -7% and JMJD2A Tudor inh 79µM*.
O=C(O)CCC(=O)N1CCN(Cc2ccc3c(c2)OCO3)CC1 was read as G9a inh inconclusive, BAZ2B inh 4%, ALOX12 inh 26%, HP1b chromo inh 30%, PLK1 PBD block -1% and JMJD2A Tudor inh -12%.
`CCOC(=O)/C(=C/c1ccc(Cl)cc1)NC(=O)c1ccco1` gave G9a inh 17%[59 µM], BAZ2B inh inconclusive, ALOX12 inh 0%, HP1b chromo inh 6%, PLK1 PBD block -21% and JMJD2A Tudor inh -17%[57.1 µM].
For Cc1nn(-c2ccccc2)c(N)c1N=Nc1cccc(S(=O)(=O)N2CCOCC2)c1 the results were G9a inh inconclusive, BAZ2B inh 28µM*, ALOX12 inh 0%, HP1b chromo inh inconclusive, PLK1 PBD block -2% and JMJD2A Tudor inh inconclusive.
`COc1ccc(-c2cnc(C)o2)cc1S(=O)(=O)Nc1ccc(C)c(F)c1` gave G9a inh -6%[59 µM], BAZ2B inh inconclusive, ALOX12 inh 50µM*!, HP1b chromo inh -9% and JMJD2A Tudor inh -33%.
Cc1ccc(S(=O)(=O)Nc2ccccc2-c2ccccc2)cc1 was read as G9a inh 121%, BAZ2B inh 14%, ALOX12 inh 3%, HP1b chromo inh 50%, PLK1 PBD block 2% and JMJD2A Tudor inh 17%.
Screening COCCNC(=S)N/N=C(\C)CCc1ccc2c(c1)OCO2 returned G9a inh 50µM*, BAZ2B inh -39%, ALOX12 inh 282%, HP1b chromo inh -4%, PLK1 PBD block 2% and JMJD2A Tudor inh -30%.
O=C(CCc1nc2ccccc2c(=O)[nH]1)OCc1ccccc1F was read as G9a inh inconclusive, BAZ2B inh -4%, ALOX12 inh -20%, HP1b chromo inh 32%, PLK1 PBD block 0% and JMJD2A Tudor inh -1%.
`Cn1cnnc1SCc1cccc(Br)c1` gave G9a inh -17%[59 µM], BAZ2B inh -33%, ALOX12 inh -20%, HP1b chromo inh 34%, PLK1 PBD block -3% and JMJD2A Tudor inh 4%.
Screening CCOC(=O)c1cccc(NC(=O)CN(c2ccc(OC)cc2)S(=O)(=O)c2c(C)noc2C)c1 returned G9a inh -10%, BAZ2B inh 1%, ALOX12 inh -18%, HP1b chromo inh 38%, PLK1 PBD block 5% and JMJD2A Tudor inh -1%.
`CCCCn1c(/C=C/c2ccco2)nc2ccccc21` gave G9a inh 8.9µM*, BAZ2B inh -22%, ALOX12 inh inconclusive, HP1b chromo inh 27%, PLK1 PBD block -2% and JMJD2A Tudor inh -21%.
For CC(C)C(C)NC(=O)COC(=O)C1CCN(S(=O)(=O)c2ccc3c(c2)OCCO3)CC1 (stereo not drawn) the results were G9a inh 50µM*, BAZ2B inh 9%, ALOX12 inh 3%, HP1b chromo inh 36%, PLK1 PBD block -4% and JMJD2A Tudor inh -2%.
`CCN1CCN(c2cc(C)c3cc(NC(=O)c4ccc(OC)c(OC)c4)ccc3n2)CC1` gave G9a inh 71µM*, BAZ2B inh -28%, ALOX12 inh 0%, HP1b chromo inh 11%, PLK1 PBD block 1% and JMJD2A Tudor inh -33%.
For CCN1CCN(c2cc(C)c3cc(NC(=S)NCCN(C)C)ccc3n2)CC1 the results were G9a inh 50µM*, BAZ2B inh 0%, ALOX12 inh inconclusive, HP1b chromo inh -34%, PLK1 PBD block inconclusive and JMJD2A Tudor inh -15%.
`CC(OC(=O)c1ccc(O)cc1)C(N)=O` (stereo not drawn) gave ALOX12 inh 3%.
Screening N#Cc1ccc(Cl)cc1NC(=O)CNc1cccc(S(=O)(=O)N2CCCC2)c1 returned G9a inh 45µM*, BAZ2B inh 3%, ALOX12 inh -19%, HP1b chromo inh 40%, PLK1 PBD block -5% and JMJD2A Tudor inh -3%.
Cc1nc(C2COc3ccccc3O2)sc1C(=O)O (stereo not drawn) was read as G9a inh 5%, BAZ2B inh -1%, ALOX12 inh 0%, HP1b chromo inh 50%, PLK1 PBD block -3% and JMJD2A Tudor inh 11%[57.1 µM].
`O=C(O)c1ccc(Nc2nc(-c3cccnc3)nc3ccccc23)cc1` gave G9a inh 56µM* and BAZ2B inh -1%.
`O=Nc1ccc(NO)c2ccccc12` gave ALOX12 inh -24% and PLK1 PBD block -19%.
`COC(=O)C1=C(C#N)NC(C)=C(C(=O)OC(C)C)C1c1cccc([N+](=O)[O-])c1` (stereo not drawn) gave G9a inh -24%[12.7 µM].
